Here are results for 37 molecules from PubChem BioAssay (Tox21).

Results filed as inconclusive are left out. A call without a number means that no potency is given here. The source made the active and inactive calls. Unless noted, the call rests on the fitted dose curve; in most records, active means well fitted cell-killing curve with a large enough effect in the repeat runs; inconclusive means weak or mixed curves, or effect the other way; inactive means no such curve, though single readings can be large or run the other way.

For one test, the target named is Peroxisome proliferator-activated receptor gamma (Homo sapiens) (UniProt P37231). Description: qHTS assay to identify small molecule agonists of the peroxisome proliferator-activated receptor gamma (PPARg) signaling pathway (AID 743094; active means well fitted activation curve with a large enough effect in the signal ratio in the repeat runs, not every such curve was filed as active; the % refers to the signal ratio). Particulars: HEK293H PPARg-UAS-bla, beta-lactamase FRET ratio, 17 h; series mostly up to 57 µM. A digest of the protocol: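 Agonist activity was taken from a beta-lactamase reporter (FRET substrate, 1 h at room temperature) in HEK293H cells carrying a PPARg UAS-bla construct. Compounds in DMSO were incubated 17 h at 37C after a 5 h cell pre-incubation.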
Peroxisome proliferator-activated receptor gamma (Homo sapiens), sequence (P37231 whole entry, looked up): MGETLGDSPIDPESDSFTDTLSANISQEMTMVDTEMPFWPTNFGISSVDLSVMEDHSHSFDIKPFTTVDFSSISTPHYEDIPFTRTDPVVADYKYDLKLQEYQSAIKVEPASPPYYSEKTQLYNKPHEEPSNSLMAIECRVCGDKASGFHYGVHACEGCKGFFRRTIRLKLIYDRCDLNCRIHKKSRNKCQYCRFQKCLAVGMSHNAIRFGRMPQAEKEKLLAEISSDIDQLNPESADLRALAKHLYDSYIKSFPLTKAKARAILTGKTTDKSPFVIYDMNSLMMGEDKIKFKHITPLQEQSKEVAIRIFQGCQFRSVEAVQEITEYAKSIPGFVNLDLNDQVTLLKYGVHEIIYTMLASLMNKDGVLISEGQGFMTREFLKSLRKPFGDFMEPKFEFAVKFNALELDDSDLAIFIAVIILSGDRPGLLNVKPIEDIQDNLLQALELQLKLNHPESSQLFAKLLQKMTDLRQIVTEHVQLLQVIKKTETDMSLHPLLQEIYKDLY
In general terms: Quantitative high-throughput screening tests each substance at several concentrations.
For the molecule `O=C(O)/C=C/c1ccc(Cn2ccnc2)cc1`, the result was inactive.

As to `O=C(O)c1ccccc1S`, the result was inactive.

As for `c1ccc2cnncc2c1`, the result was inactive.

On to `O=S(=O)(O)c1ccccc1O`, for which the outcome was inactive.

In the case of `CCc1cc(S(=O)(=O)O)c2cc(C(C)C)cccc1-2`, the result was inactive.

In the case of `C=C(C)[C@@H]1CCC2=CC(=O)C[C@@H](C)[C@]2(C)C1`, the result was inactive.

As for `c1ccc(SCCSc2ccccc2)cc1`, the result was inactive.

Regarding `COC(C(=O)O)c1ccccc1` (stereo not given), the outcome was inactive.

`CC1=CC(C)C(C=O)C(C)C1` (stereo not given): the result was inactive.

Regarding `CN1[C@@H]2CC[C@H]1CC(NC(=O)n1c(=O)[nH]c3ccccc31)C2` (stereo not given in full), the outcome was inactive.

For `COc1ccc(N=[N+]([O-])c2ccc(OC)cc2)cc1`, the result was inactive.

Consider `NC(CS)C(=O)O` (stereo not given), for which the outcome was inactive.

For the molecule `Oc1ccc2c(c1)OC[C@@H](N1CCC(O)(c3ccc(F)cc3)CC1)[C@H]2O`, the outcome was inactive.

Regarding `C=C(C)C(=O)NCCCN(C)C`, the result was inactive.

Consider `CCC(=O)/C=C/c1ccc(OC)cc1`, for which the result was inactive.

`OC1OC[C@@H](O)[C@H](O)[C@H]1O` (stereo not given in full): the result was inactive.

Consider `CCN1CCCC(OC(=O)C(c2ccccc2)c2ccccc2)C1` (stereo not given), for which the outcome was inactive.

Take `Cn1cnc2c(=O)[nH]c(N)nc21`: the outcome was inactive.

As for `CCCCOCC(C)OCC(C)O` (stereo not given), the outcome was inactive.

Turning to `Cc1ccccc1Br`, the outcome was inactive.

On to `COC(=O)C1=C(C)NC(C)=C(C(=O)OCC(C)=O)C1c1ccccc1[N+](=O)[O-]` (stereo not given), for which the outcome was inactive.

With `Cc1nccn1CC1CCc2c(c3ccccc3n2C)C1=O` (stereo not given), the outcome was inactive.

As to `CCC(=O)Nc1cccc(N)c1`, the result was inactive.

The target is the same in a further test. The test can be described thus: qHTS assay to identify small molecule antagonists of the peroxisome proliferator-activated receptor gamma (PPARg) signaling pathway (AID 743191; calls by dose curve; further: nearly all actives have a fitted effect of over 30% in size). Particulars: HEK293H PPARg-UAS-bla, beta-lactamase ratio, antagonist, 17 h; series mostly up to 62.6 µM. The essentials:
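Beta-lactamase reporter under UAS control in HEK293H PPARg-bla cells; compound treatment 17 h at 37C. Read-out: fluorescence intensity after 1 h room-temperature incubation with LiveBLAzer B/G FRET substrate.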
With `O=C(O)c1ccccc1S`, the result was inactive.

As to `c1ccc2cnncc2c1`, the outcome was inactive.

Regarding `CCCCC1CCCCC(=O)O1` (stereo not given), the result was inactive.

On to `O=S(=O)(O)c1ccccc1O`, for which the result was inactive.

`CCc1cc(S(=O)(=O)O)c2cc(C(C)C)cccc1-2`: the outcome was inactive.

As to `C=C(C)[C@@H]1CCC2=CC(=O)C[C@@H](C)[C@]2(C)C1`, the result was inactive.

In the case of `COC(C(=O)O)c1ccccc1` (stereo not given), the result was inactive.

`CC1=CC(C)C(C=O)C(C)C1` (stereo not given): the result was inactive.

Regarding `CN1[C@@H]2CC[C@H]1CC(NC(=O)n1c(=O)[nH]c3ccccc31)C2` (stereo not given in full), the result was inactive.

Regarding `COc1ccc(N=[N+]([O-])c2ccc(OC)cc2)cc1`, the outcome was inactive.

As to `NC(CS)C(=O)O` (stereo not given), the outcome was inactive.

Regarding `Oc1ccc2c(c1)OC[C@@H](N1CCC(O)(c3ccc(F)cc3)CC1)[C@H]2O`, the outcome was inactive.

With `C=C(C)C(=O)NCCCN(C)C`, the result was inactive.

Consider `CCC(=O)/C=C/c1ccc(OC)cc1`, for which the outcome was inactive.

In the case of `OC1OC[C@@H](O)[C@H](O)[C@H]1O` (stereo not given in full), the result was inactive.

In the case of `CCN1CCCC(OC(=O)C(c2ccccc2)c2ccccc2)C1` (stereo not given), the result was inactive.

Take `CCCCOCC(C)OCC(C)O` (stereo not given): the result was inactive.

With `CC(C)c1ccc2oc3nc(N)c(C(=O)O)cc3c(=O)c2c1`, the outcome was inactive.

Consider `Cc1ccccc1Br`, for which the outcome was inactive.

Regarding `COC(=O)C1=C(C)NC(C)=C(C(=O)OCC(C)=O)C1c1ccccc1[N+](=O)[O-]` (stereo not given), the outcome was inactive.

With `Cc1nccn1CC1CCc2c(c3ccccc3n2C)C1=O` (stereo not given), the outcome was inactive.

Consider `CCC(=O)Nc1cccc(N)c1`, for which the outcome was inactive.

Consider `Cc1ccc(N)cc1[N+](=O)[O-]`, for which the outcome was inactive.

Tested on in another test: not listed separately
The test can be described thus: qHTS assay to identify small molecule antagonists of the peroxisome proliferator-activated receptor gamma (PPARg) signaling pathway - cell viability counter screen (AID 743194). Further: nearly all actives have a fitted effect of over 55% in size. Particulars: PPARg-bla HEK293H viability, CellTiter-Glo luminescence, 17 h, co-treated with 50 nM rosiglitazone; series mostly up to 62.6 µM. A digest of the protocol:
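Viability was measured as CellTiter-Glo luminescence in GeneBLAzer PPARg UAS-bla HEK293H cells. These cells had been exposed 17 h at 37 C to compounds together with rosiglitazone at 50 nM final, with the beta-lactamase readout taken in the same wells.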
As for `O=C(O)c1ccccc1S`, the Potency entry was “inactive”.

With `c1ccc2cnncc2c1`, the Potency entry is “inactive”.

As to `CCCCC1CCCCC(=O)O1` (stereo not given), the Potency result is “inactive”.

In the case of `CCCCCCCCCCCCCCCCCCOCC(O)CO` (stereo not given), the Potency entry was “inactive”.

Regarding `O=S(=O)(O)c1ccccc1O`, the Potency entry was “inactive”.

For the molecule `CCc1cc(S(=O)(=O)O)c2cc(C(C)C)cccc1-2`, the Potency result is “inactive”.

In the case of `C=C(C)[C@@H]1CCC2=CC(=O)C[C@@H](C)[C@]2(C)C1`, the Potency entry is “inactive”.

On to `c1ccc(SCCSc2ccccc2)cc1`, for which the Potency entry was “inactive”.

`COC(C(=O)O)c1ccccc1` (stereo not given): the Potency entry is “inactive”.

With `CC1=CC(C)C(C=O)C(C)C1` (stereo not given), the Potency entry was “inactive”.

`COC(=O)[C@H]1[C@H]2C[C@@H]3c4[nH]c5cc(OC)ccc5c4CCN3C[C@H]2C[C@@H](OC(=O)COc2ccc(OC)cc2)[C@@H]1OC`: the Potency entry was “inactive”.

For the molecule `CN1[C@@H]2CC[C@H]1CC(NC(=O)n1c(=O)[nH]c3ccccc31)C2` (stereo not given in full), the Potency result is “inactive”.

For `COc1ccc(N=[N+]([O-])c2ccc(OC)cc2)cc1`, the Potency result is “inactive”.

Consider `NC(CS)C(=O)O` (stereo not given), for which the Potency result is “inactive”.

As to `Oc1ccc2c(c1)OC[C@@H](N1CCC(O)(c3ccc(F)cc3)CC1)[C@H]2O`, the Potency entry is “inactive”.

For the molecule `C=C(C)C(=O)NCCCN(C)C`, the Potency result is “inactive”.

`CCC(=O)/C=C/c1ccc(OC)cc1`: the Potency entry is “inactive”.

Turning to `OC1OC[C@@H](O)[C@H](O)[C@H]1O` (stereo not given in full), the Potency entry is “inactive”.

`CCN1CCCC(OC(=O)C(c2ccccc2)c2ccccc2)C1` (stereo not given): the Potency result was “inactive”.

`Cn1cnc2c(=O)[nH]c(N)nc21`: the Potency result is “inactive”.

Consider `CCCCOCC(C)OCC(C)O` (stereo not given), for which the Potency result is “inactive”.

On to `Cc1ccccc1Br`, for which the Potency result is “inactive”.

For the molecule `COC(=O)C1=C(C)NC(C)=C(C(=O)OCC(C)=O)C1c1ccccc1[N+](=O)[O-]` (stereo not given), the Potency entry was “inactive”.

Take `CCCCC=O`: the Potency result was “inactive”.

Turning to `Cc1nccn1CC1CCc2c(c3ccccc3n2C)C1=O` (stereo not given), the Potency result is “inactive”.

Turning to `N#CCN(CC#N)CCN(CC#N)CC#N`, the Potency result is “inactive”.

For `CN(C)N=Nc1ccccc1`, the Potency result is “inactive”.

For the molecule `CCC(=O)Nc1cccc(N)c1`, the Potency entry was “inactive”.

With `Cc1nc(-c2ccc(OCC(C)C)c(C#N)c2)sc1C(=O)O`, the Potency result was “inactive”.

Tested on in the next test: not listed separately
Description: qHTS assay for small molecule agonists of the antioxidant response element (ARE) signaling pathway (AID 743202; active means well fitted activation curve with a large enough effect in the signal ratio in the repeat runs, not every such curve was filed as active; the % refers to the signal ratio; further: potency means the concentration at half of the fitted maximal effect). Particulars: HepG2 ARE-bla reporter, beta-lactamase FRET, 16 h; series mostly up to 73.3 µM. The essentials:
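Beta-lactamase reporter activity, read as fluorescence intensity, reflects ARE/Nrf2 pathway induction in HepG2 cells after 16 h compound exposure at 37 C; substrate loading was 2 h at room temperature.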
Regarding `O=C(O)/C=C/c1ccc(Cn2ccnc2)cc1`, the Potency entry was “inactive”.

In the case of `c1ccc2cnncc2c1`, the Potency entry is “inactive”.

`C=C(C)[C@@H]1CCC2=CC(=O)C[C@@H](C)[C@]2(C)C1`: the Potency entry is “inactive”.

For `C=C(C)[C@H]1CC=C(C)CC1`, the Potency result was “inactive”.

For `c1ccc(SCCSc2ccccc2)cc1`, the Potency result was “inactive”.

As to `COC(C(=O)O)c1ccccc1` (stereo not given), the Potency entry was “inactive”.

`CC1=CC(C)C(C=O)C(C)C1` (stereo not given): the Potency entry was “inactive”.

Take `c1cc(CN2CCCCC2)cc(OCCCNc2nc3ccccc3s2)c1`: the Potency entry is “inactive”.

Turning to `COC(=O)[C@H]1[C@H]2C[C@@H]3c4[nH]c5cc(OC)ccc5c4CCN3C[C@H]2C[C@@H](OC(=O)COc2ccc(OC)cc2)[C@@H]1OC`, the Potency entry was “inactive”.

On to `CCCCCCCCCCCCI`, for which the Potency entry was “inactive”.

`CCCCCCCCCCCCCCC`: the Potency result is “inactive”.

On to `CCC(=O)/C=C/c1ccc(OC)cc1`, for which the Potency result is “inactive”.

`OC1OC[C@@H](O)[C@H](O)[C@H]1O` (stereo not given in full): the Potency result is “inactive”.

Regarding `CCN1CCCC(OC(=O)C(c2ccccc2)c2ccccc2)C1` (stereo not given), the Potency result is “inactive”.

Take `Cn1cnc2c(=O)[nH]c(N)nc21`: the Potency result is “inactive”.

`CCCCOCC(C)OCC(C)O` (stereo not given): the Potency entry was “inactive”.

For the molecule `CC(C)c1ccc2oc3nc(N)c(C(=O)O)cc3c(=O)c2c1`, the Potency was 23.7 µM (active).

As to `COC(=O)C1=C(C)NC(C)=C(C(=O)OCC(C)=O)C1c1ccccc1[N+](=O)[O-]` (stereo not given), the Potency result was “inactive”.

On to `CC(O)CN(CCCN(C)C)CCCN(C)C` (stereo not given), for which the Potency result was “inactive”.

Take `Cc1ccc(N)cc1[N+](=O)[O-]`: the Potency result is “inactive”.
